Compound activity from PubChem.
Compounds with a hit are over-represented: about 2.3% of the library has one in this group of screens.
proKLK7 act: activators of human kallikrein-7 zymogen; AID 652039; activation, % at 7 µM; hit rate 0.9% among 370,000; purified proKLK7, EDANS-DABCYL substrate fluorescence; 100% is mature enzyme control, 0% vehicle; P49862;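 active = activation above the mean of all tested compounds plus 3 SD, computed per campaign excluding outliers beyond control limits, cut at about 13% in these data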
Target sequence (P49862 whole entry, looked up): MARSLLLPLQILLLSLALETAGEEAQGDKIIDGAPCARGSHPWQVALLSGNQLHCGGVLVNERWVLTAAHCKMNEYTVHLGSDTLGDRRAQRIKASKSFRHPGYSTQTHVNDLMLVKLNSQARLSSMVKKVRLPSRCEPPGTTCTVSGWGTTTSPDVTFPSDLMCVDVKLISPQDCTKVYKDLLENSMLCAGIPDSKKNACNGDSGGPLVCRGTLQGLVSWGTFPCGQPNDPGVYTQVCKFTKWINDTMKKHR
V-ATPase pHluor: yeast V-ATPase proton transport regulation by pHLuorin; response, % at 10 µM; AID 504577; S. cerevisiae, pHLuorin cytosolic pH fluorescence; hit rate 0.37% among 350,000; in the data active = response mostly above about 7.3%, no sharp cut-off; inactive = mostly below about 5.4%; also: actives read high
ADAM10 inh: inhibitors of human ADAM10; inhibition, % at 7 µM; recombinant ADAM10, EDANS/DABCYL FRET peptide cleavage, 3 h; O14672; hit rate 0.62% among 370,000;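 active = inhibition above a per-campaign cutoff equal to the mean of compounds falling between control-based bounds plus 3 SD, cut at about 20% in these data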
ADAM17 inh: inhibits human ADAM17; hit rate 0.83% among 370,000; AID 720648; recombinant ADAM17, EDANS/DABCYL FRET peptide cleavage; inhibition, % at 6.95 µM;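 active = inhibition above the mean of compounds lying between control limits plus 3 SD, set per campaign, cut at about 8.5% in these data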
Large screens that a line does not name were inactive.

Nc1nc(-c2ccc(Cl)cc2)nn1C(=O)c1cccnc1	V-ATPase pHluor 20
CC(C)(C)N(Cc1cn(Cc2ccccc2)nn1)S(=O)(=O)c1ccc(F)cc1Br	none (no result: V-ATPase pHluor)
CCn1c(=O)c([N+](=O)[O-])c(NCCc2ccccc2)c2ccccc21	V-ATPase pHluor 8.5 (no result: proKLK7 act, ADAM10 inh, ADAM17 inh)
O=C(Oc1cc2oc(=O)cc(-c3ccccc3)c2cc1Cl)C1CCCCC1	proKLK7 act 37
CCCC(=O)Nc1sc(C)c(-c2ccc(C(C)CC)cc2)c1C#N (stereo unspecified)	V-ATPase pHluor 16 (no result: proKLK7 act, ADAM10 inh, ADAM17 inh)
O=C(/C=C/c1ccc(Cl)cc1)c1ccc([N+](=O)[O-])o1	V-ATPase pHluor 12
CCOc1ccc(-c2cn[nH]c2N)cc1	none (no result: proKLK7 act, ADAM10 inh, ADAM17 inh)
COc1ccccc1C1C=C(c2ccc(Cl)cc2)Nc2nc(N3C(=O)CCC3=O)nn21 (stereo unspecified)	none
COc1ccc(N/N=C(/C#N)S(=O)(=O)c2nsc(C)c2C#N)cc1	none
Cc1ccc(S(=O)(=O)N2CCN(C(=O)c3cc4c(C)nn(-c5ccccc5C)c4s3)CC2)cc1	ADAM10 inh 22, ADAM17 inh 9.0
O=C(c1ccccn1)C1CCCN(Cc2cn[nH]c2-c2cc3ccccc3o2)C1 (stereo unspecified)	V-ATPase pHluor 16
CN(C)c1ccc(C(CNC(=O)c2ccccc2Br)c2c[nH]c3ccccc23)cc1 (stereo unspecified)	none
Cc1c2cc(O)c(=O)cc-2oc2cc(O)c(O)cc12	V-ATPase pHluor 206
c1ccc(CSc2ncnc3c2cnn3Cc2ccccc2)cc1	V-ATPase pHluor 17
O=C(Oc1ccc2ccccc2c1)c1ccco1	none
CCCN1C(=O)C(Cc2nc3ccccc3c(=O)n2-c2ccccc2)c2ccccc21 (stereo unspecified)	none
COc1ccc([C@@H]2[C@@H]3C(=O)N(C(C)(C)C)C(=O)[C@@H]3[C@]3(Cc4ccccc4)C(=O)N(c4ccccc4)C(=O)N23)cc1	none
COc1cccc(N(C(=O)Cn2nnc(-c3ccc(C)cc3)n2)C(C(=O)NC(C)(C)C)c2c[nH]c3ccccc23)c1 (stereo unspecified)	ADAM10 inh 23, ADAM17 inh 12
COC(=O)c1cc2nc(-c3ccccc3)cc(C)n2n1	none
CN(C)/C=N/c1sccc1C(N)=O	V-ATPase pHluor 16
CCOC(=O)c1c(NC(=S)Nc2ccccc2)sc2c1CCN(CC)C2	proKLK7 act 75
CCC(=O)Nc1cccc(C2=NOC3(C2)C[C@@H](C(N)=O)N(C(=O)COc2ccc(Cl)cc2)C3)c1 (stereo partly specified)	none
COc1cccc(CNS(=O)(=O)c2ccc3c(c2)NC(=O)CS3)c1	none
COc1c(C)cccc1C(=O)Nc1cc(-c2nn3c(C)nnc3s2)ccc1C	none
CCOc1cccc(-c2nn3c(-c4cccc(C)c4)nnc3s2)c1	none (no result: V-ATPase pHluor)
COC(=O)c1cccc(-n2nnnc2SCC(=O)Nc2nc3c(s2)CCCC3)c1	V-ATPase pHluor 24
CN(Cc1c(O)ccc2c1oc(=O)c1ccccc12)C1CCCCC1	none
COc1ccccc1C(CCN(Cc1cccs1)C(C)=O)c1ccco1 (stereo unspecified)	none
O=C(O)c1ccc2c(=O)n(-c3ccc(F)cc3)c(=S)[nH]c2c1	V-ATPase pHluor 13
Cc1ccc(S(=O)(=O)CCC(=O)c2cccc([N+](=O)[O-])c2)cc1	V-ATPase pHluor 28
CCOC(=O)NN1C(=O)c2ccccc2NC12CCCC2	none
Cc1ccc(C)c(NS(=O)(=O)c2cc(C(=O)NCCSC3CCCCC3)ccc2C)c1	ADAM10 inh 34, ADAM17 inh 16
O=S1(=O)c2ccc(N3CCN(Cc4ccccc4F)CC3)cc2Oc2ccccc2CN1Cc1cn(Cc2cccc(C(F)(F)F)c2)nn1	none (no result: V-ATPase pHluor)
COc1ccc(NC(=O)c2cccs2)cc1	V-ATPase pHluor 21
CCOc1ccc(C(=O)CSc2nnc(SCc3ccc(Cl)cc3)s2)cc1	none (no result: V-ATPase pHluor)
CCCCCCN1CC(O)=C(c2nc3ccccc3[nH]2)C1=N	V-ATPase pHluor 13
CCCC(=O)OC[C@H]1CN([C@H](C)c2ccccc2)S(=O)(=O)c2c(F)cccc2O1	none (no result: V-ATPase pHluor)
COC[C@H]1CCCN1c1ccc2c(c1)O[C@@H]1CCN(C1)S2(=O)=O	none (no result: V-ATPase pHluor)
O=S(=O)(Nc1ncccn1)c1ccc(-n2cnnn2)cc1	V-ATPase pHluor 9.5
C[C@H]1[C@@H](N)CC[C@@]23CCCN2C(=O)CCC[C@@H]13	none (no result: proKLK7 act, V-ATPase pHluor)
O=C(COC(=O)c1ccccc1)NC1CCCC1	V-ATPase pHluor 263
Cc1cc(S(=O)(=O)c2ccc([N+](=O)[O-])cn2)ccc1Br	V-ATPase pHluor 8.7
Oc1ccc(C[C@H]2CN([C@@H](Cc3ccc(O)cc3)CN3CCC[C@@H]3CN3C(=S)NC[C@@H]3Cc3ccccc3)C(=S)N2CCc2ccccc2)cc1	none (no result: V-ATPase pHluor)
Cc1ccc(N=C2NC(=O)C(CC(=O)O)S2)cc1 (stereo unspecified)	V-ATPase pHluor 22 (no result: proKLK7 act, ADAM10 inh, ADAM17 inh)
CN1CCc2c(sc(NC(=O)c3ccc(S(=O)(=O)N4CCCCCC4)cc3)c2C(N)=O)C1	none (no result: proKLK7 act, ADAM10 inh, ADAM17 inh)
CC(=O)O[C@H]1C=C[C@@H](NC(=O)OC(C)(C)C)C1	none (no result: V-ATPase pHluor)
COc1cccc(CN(C)Cc2cc(=O)oc3c(C)c(C)ccc23)c1	none
CC(c1ccccc1)n1cc(C(=O)NCCCN2CCCC2)nn1 (stereo unspecified)	none (no result: V-ATPase pHluor)
Cc1ccc(NCc2nnc(SCC(=O)c3ccccc3)n2Cc2ccco2)c(C)c1	ADAM10 inh 29
O=c1oc(-c2ccccc2)cc(Cl)c1Cl	proKLK7 act 347
CC(=O)C1=C(C)N(Cc2ccc(Br)cc2)C(=S)NC1c1cccc(F)c1 (stereo unspecified)	none (no result: V-ATPase pHluor)
CN1CCN(C(c2ccc(Br)cc2)c2cc(Cl)c3cccnc3c2O)CC1 (stereo unspecified)	ADAM10 inh 24, ADAM17 inh 20
COc1ccccc1CNC(=O)N(CCc1c(C)[nH]c2ccccc12)Cc1cccs1	none (no result: V-ATPase pHluor)
COc1ccccc1NC(=O)c1ccc(S(=O)(=O)N2CCCC2)cc1	none
C[C@]12CCC(=O)CC1=CCC1C3CC=C(C#N)[C@@]3(C)CC[C@@]12O (stereo partly specified)	V-ATPase pHluor 71
COc1ccc(N(C(=O)CCl)C(C(=O)NC2CCCCC2)c2cccnc2)cc1 (stereo unspecified)	V-ATPase pHluor 15
CCCCC1C2C(=O)N(c3ccccc3)C(=O)C2ON1c1ccccc1 (stereo unspecified)	none
O=C1CCC(NC(=O)Cc2ccccc2)C(=O)N1 (stereo unspecified)	none (no result: V-ATPase pHluor)
CC1CCCN(S(=O)(=O)c2ccc(NC(=O)C3CC(=O)N(c4ccccc4)C3)cc2)C1 (stereo unspecified)	V-ATPase pHluor 14
CC(C)C[C@@H]1COc2cc(N3CCCC3)ccc2S(=O)(=O)N1	none (no result: V-ATPase pHluor)
CCOC(=O)C1=C(C)NC(C)=C(C(=O)OC)C1c1cccc([N+](=O)[O-])c1 (stereo unspecified)	none
CC(C)(C)OC(=O)NCC(=O)Oc1cc2oc(=O)cc(-c3ccccc3)c2cc1Cl	proKLK7 act 16
CC(C)CCSc1nc2[nH]ncc2c(=O)[nH]1	V-ATPase pHluor 48
CCn1c(SCC(=O)N/N=C/C=C/c2ccccc2[N+](=O)[O-])nnc1-c1ccc(Cl)cc1	none (no result: V-ATPase pHluor)
Cc1ccc(C)c(OCCC(=O)Nc2cc(S(=O)(=O)N3CCCCC3)ccc2C)c1	none
Cc1ccc(-c2csc3nc4cc(C(=O)NC5CCC(O)CC5)ccc4c(=O)n23)cc1 (stereo unspecified)	none
